Results on 63 compounds are retold here after PubChem BioAssay AID686970 (National Center for Advancing Translational Sciences (NCATS), 2013).

Molecules are shown by their SMILES. Among all 360,000 compounds or so, about 6,000 (1.7%) were called active. Where a call stands in place of a potency, no number is given. Not shown: some 8% with an inconclusive outcome. For the sample, actives were picked, then their nearest neighbours and some compounds at random. A number with no mark means an inactive call. Calls follow the shape of the dose curve; as a rule, active = well fitted cell-killing curve with a large enough effect; inconclusive = small, poorly fitted or top-dose-only effect, or effect the other way; inactive = flat fitted curve, though single readings scatter.
Potency is read from the fitted curve at half-maximal effect.

A short description of the assay: qHTS for induction of synthetic lethality in tumor cells producing 2HG: qHTS for the HT-1080-NT fibrosarcoma cell line.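 Also: NT is the 2HG producing partner of a matched IDH1 knockdown line; nearly all actives have a fitted effect of over 55% in size.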 Particulars: HT-1080-NT fibrosarcoma viability, CellTiter-Glo ATP luminescence, 48 h; series mostly up to 46.1 µM. The gist of the method: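 Compounds were tested in concentration-response format on HT-1080-NT cells for 48 hours at 37 degrees C. Cell viability came from CellTiter-Glo luminescence; curves were classified by r2, response magnitude and activity.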
(In general: In qHTS, concentration-response curves come from the screen itself.)
`COc1cc(C(=O)OCCCN2CCOCC2)cc(OC)c1OC`: the Potency entry is “inactive”.
On the same count and under the same terms, under `CCOC(=O)[C@]12CCC=C1N(Cc1ccco1)C(=O)[C@H](CC(=O)N1CCSCC1)C2` stands “inactive”.
The same measure, in the same setting: under `COc1ccc(CN2C(=O)C(CC(=O)NCc3cccc4ccccc34)CC(C(=O)N3CCOCC3)=C2C)cc1` (stereo not drawn) stands “inactive”; under `O=C(c1cccs1)N1C[C@H](n2cc(C3CC3)nn2)[C@@H](O)C[C@@H]1c1ccccc1`, “inactive”; under `Cc1ccc(S(=O)(=O)N2CCC(=O)N([C@H](COCc3ccccc3)C(C)C)CC2)cc1`, “inactive”.
On the same count and under the same terms, under `Cc1ccccc1S(=O)(=O)NC(=O)C1(C)CCN1C(=O)Cc1ccc(Cl)cc1Cl` (stereo not drawn) stands “inactive”.
With `COc1cc(CCN=Cc2ccccc2O)c([N+](=O)[O-])cc1OC`, the Potency result was “inactive”.
With `COC(=O)[C@]12CCCCC=C1N(Cc1ccc(Cl)cc1Cl)C(=O)[C@H](CC(=O)NCc1cccc3ccccc13)C2`, the Potency entry was “inactive”.
Still for that read-out and setting: under `CCN(CC)CCCSc1nc2ccccc2s1` stands “inactive”.
As to `CCCN1CCn2c3c(c4cc(Br)ccc42)CCCC31` (stereo not drawn), the Potency entry is “inactive”.
On the same count and under the same terms, for `Cc1cc(C)c(-c2c(O)c3ccccc3n(C)c2=O)c(C)c1` the value was “inactive”.
Take `CCCCC[C@H](C)N1C[C@@H](COCc2ccccc2)Oc2cc(N3CCC[C@@H]3CO)ccc2S1(=O)=O`: the Potency entry is “inactive”.
For `CC(=O)c1ccccc1NC(=O)COC(=O)C1COc2ccccc2O1` (stereo not drawn), the Potency entry is “inactive”.
Still for that read-out and setting: for `CCCNC(=O)C[C@@H]1CC[C@@H]2[C@H](COC[C@H](O)CN2C(=O)c2cc(Cl)cc(Cl)c2)O1` the value was “inactive”.
With `COCOCCn1cc(CN2CCS(=O)(=O)N(Cc3ccc(-c4ccccc4)cc3)C(CC(C)C)C2=O)nn1` (stereo not drawn), the Potency entry was “inactive”.
Regarding `CC(C)OC(=O)c1ccc(NCc2cc(O)ccc2O)cc1Cl`, the Potency is 20.6 µM (active).
Still for that read-out and setting: for `O=C(c1ccc2c(=O)n(Cc3ccco3)c(=S)[nH]c2c1)N1CCCC1` the value was “inactive”; for `Cc1ccc(Nc2nc(-c3ccc(O)cc3O)cs2)nc1`, 1.64 µM (active); for `Cc1ccc(OS(=O)Nc2cccc3nccnc23)cc1` (stereo not drawn), 11.2 µM (active).
On the same count and under the same terms, under `Cc1ccc(Cc2c(-c3ccccc3)nc3ccc(Cl)cn23)cc1` stands “inactive”; under `O=C(CSCc1ccccc1)Nc1ccccc1`, “inactive”; under `CC(C)C[C@@H]1Cc2[nH][nH]c(=O)c2[C@H](CCc2ccccc2)O1`, “inactive”.
With `COC(=O)COc1cccc2c(=O)n(CC(=O)NCc3ccccc3)ccc12`, the Potency is 2.59 µM (active).
Still for that read-out and setting: under `CC(C)C[C@H]1CN([C@@H](Cc2ccccc2)CN2CCC[C@@H]2CN2C(=O)C(=O)NC[C@@H]2Cc2ccc(O)cc2)C(=O)C(=O)N1CCc1ccccc1` stands “inactive”; under `CN(C)CCN1CCN(c2cc(-c3cccc(Cl)c3)nc3ccnn23)CC1`, “inactive”; under `COc1ccc(CC(N)c2csc(NC(=O)Nc3ccc(C(C)C)cc3)n2)cc1` (stereo not drawn), 18.4 µM (active).
On the same count and under the same terms, for `CCNC(=S)Nc1ccc2c(c1)c(=O)n(C)n2Cc1ccc(Cl)cc1` the value was “inactive”; for `O=C(Nc1ccc(Cl)cc1)N1CCc2[nH]c3ccccc3c2C1`, “inactive”.
The same measure, in the same setting: under `CS(=O)(=O)/C(C#N)=C/c1cccn1S(=O)(=O)c1ccc([N+](=O)[O-])cc1` stands “inactive”; under `Cn1c(=N)n(CC(O)c2cccs2)c2ccccc21` (stereo not drawn), “inactive”; under `CCCCCc1c(Cc2ccccc2)ncn1CCc1ccccc1OC`, 18.4 µM (active).
As for `O=C(NCC(O)c1nc2ccccc2[nH]1)c1ccc(Br)cc1` (stereo not drawn), the Potency result is “inactive”.
Same read-out and setting: for `O=C(Nc1ccc2c(c1)[C@@H]1C[C@@H](CC(=O)N3CCCCC3)O[C@@H](CO)[C@@H]1O2)NC1CCCCC1` the value was “inactive”.
On the same count and under the same terms, under `COC(=O)C1C(=O)c2c([nH]c(C(=O)OCCSC)c2C)CC1C` (stereo not drawn) stands “inactive”; under `CC1(C(=O)NS(=O)(=O)c2cccs2)CCN1C(=O)Cc1ccc(-c2ccccc2)cc1` (stereo not drawn), “inactive”; under `O=C(Nc1cccc(F)c1)NC1CCCCCCC1`, “inactive”.
On to `OC[C@@H]1CN(C2CCCC2)C[C@H](n2cnc3c(NC4CCC4)ncnc32)O1`, for which the Potency result is “inactive”.
Still for that read-out and setting: under `O=C(Nc1cccc(-c2cccc(Cl)c2)c1)C1CCN(C2CCC2)CC1` stands 25.9 µM (active).
The same measure, in the same setting: under `CCOC(=O)C(C(=O)c1ccccc1)C(c1ccccc1)c1nccc2ccccc12` (stereo not drawn) stands “inactive”.
As to `CCC(C)CN1C(=O)CN(S(C)(=O)=O)CC1(C)C(=O)Nc1ccc2c(c1)OCCO2` (stereo not drawn), the Potency result was “inactive”.
On the same count and under the same terms, for `O=C(NCc1ccccc1)C1c2ccccc2OCC(=O)N1C1CC1` (stereo not drawn) the value was “inactive”; for `Cn1cccc1/C=N/NC(=O)c1ccc(OC(F)(F)C(F)F)cc1`, “inactive”; for `COc1ccccc1NC(=O)N(O)C1(C#N)CCCCC1`, “inactive”.
On the same count and under the same terms, under `CC(=O)c1ccc(Nc2nc(C(N)c3ccccc3Cl)cs2)cc1` (stereo not drawn) stands “inactive”; under `Cc1cccc(C(=O)Nc2nnc(S(=O)(=O)N3CCCCCC3)s2)c1`, “inactive”; under `CCC(=O)N1CCCC1(C)C(=O)Nc1ccc2c(c1)CCN2C(C)=O` (stereo not drawn), “inactive”.
Same read-out and setting: under `CCCc1nc2ccccc2n1C(C)C(=O)NC(C)(C)C` (stereo not drawn) stands “inactive”; under `Cc1cc(C)c2c(c1)cc(C)c1nnc(SCC(=O)Nc3cc(C)on3)n12`, 6.31 µM (active).
Turning to `Clc1ccc(-c2cccc3nccn23)cc1`, the Potency result is “inactive”.
On the same count and under the same terms, under `Cc1cc(NC(=O)CCC(=O)N(CC(=O)NC2CCCC2)c2ccc(F)cc2)no1` stands “inactive”; under `COc1ccc(C(C(=O)NCc2ccccc2)n2c(=O)c(-c3ccccc3)nc3ccccc32)cc1` (stereo not drawn), “inactive”; under `O=C(COC(=O)/C=C/c1ccc(Cl)cc1)NC1CCS(=O)(=O)C1` (stereo not drawn), “inactive”.
For the compound `O=C(COC(=O)c1ccccc1C(=O)N1CCN(c2ccccc2)CC1)NCc1ccccc1`, the Potency entry is “inactive”.
Still for that read-out and setting: for `CC(=O)Nc1cccc(-c2cc(NC=O)c3ncc(-c4ccc(F)c(Cl)c4)n3c2)c1` the value was 18.4 µM (active).
Same read-out and setting: under `O=C(COc1cccc(Cl)c1)NCc1ccccc1` stands “inactive”; under `O=C(Nc1ccc(Cl)c(C(F)(F)F)c1)C1Cc2c(-c3ccccc3Oc3ccccc3)ccnc2O1` (stereo not drawn), “inactive”.
Take `COc1cccc(CNc2nc(C(F)(F)F)nc3ccccc23)c1`: the Potency is 23.1 µM (active).
The same measure, in the same setting: for `CC(=O)Nc1cc(-c2ccc(N3CCN(C)CC3)cc2)cn2c(-c3cccc(C(=O)N(C)C)c3)cnc12` the value was “inactive”; for `Cc1ccc(N/N=C2\COC(C)(C)CC2=O)cc1`, “inactive”; for `CC1(C)OC(=O)C2=C(CC(c3ccccc3)OC2CCc2ccccc2)O1` (stereo not drawn), “inactive”.
Consider `CCCCNC(=O)CSc1nc2n[nH]c(C)c2c(=N)n1-c1cccc(Cl)c1C`, for which the activity, negative = less viability was 1.53% [at 9.24 µM].
For the compound `O=C(NN=Cc1ccc2c(c1)CCC2)c1ccccc1O`, the Potency entry was “inactive”.
The same measure, in the same setting: for `COc1cccc(-n2c(SCC(=O)c3c[nH]c4ccccc34)nc3ccccc3c2=O)c1` the value was “inactive”.
